# Source: the supplement of paper PMC8728848
# Only a selection was taken, and the strongest signals are over-represented in it overall.
# Legend:
# Assay in all cases: glycan array binding signal (z-score within array); higher = stronger binding
# Details in all cases: glycan notation: IUPAC condensed, linker removed
# [1] = target: Fuc(a1-2)Gal(b1-3)GlcNAc(b1-2)Man(a1-3)[Fuc(a1-2)Gal(b1-3)GlcNAc(b1-2)Man(a1-6)]Man(b1-4)GlcNAc(b1-4)[Fuc(a1-6)]GlcNAc
# In short: (§1)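 Glycan array data came from 3228 arrays in the Consortium for Functional Glycomics database, and only arrays with an available protein sequence were kept. Glycan names were put into IUPAC-condensed notation, and columns mapping to the same glycan were averaged. The binding signal is a within-array Z-score, averaged across arrays of one protein sequence run at different concentrations or buffers and across linkers. A negative Z-score can be read as non-binding.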
# [2] = target: Fuc(a1-2)Gal(b1-4)[Fuc(a1-3)]GlcNAc(b1-3)GalNAc
# In short: as §1
# [3] = target: Fuc(a1-2)[GalNAc(a1-3)]Gal(b1-4)Glc
# In short: as §1
# [4] = target: Fuc(a1-2)[GalNAc(a1-3)]Gal(b1-4)GlcNAc(b1-2)Man(a1-3)[Fuc(a1-2)[GalNAc(a1-3)]Gal(b1-4)GlcNAc(b1-2)Man(a1-6)]Man(b1-4)GlcNAc(b1-4)GlcNAc
# In short: as §1
# [5] = target: Fuc(a1-2)[GalNAc(a1-3)]Gal(b1-4)GlcNAc(b1-3)Gal(b1-4)GlcNAc
# In short: as §1
# [6] = target: Fuc(a1-2)[GalNAc(a1-3)]Gal(b1-4)GlcNAc(b1-3)Gal(b1-4)GlcNAc(b1-3)Gal(b1-4)GlcNAc
# In short: as §1
# [7] = target: Fuc(a1-2)[GalNAc(a1-3)]Gal(b1-4)[Fuc(a1-3)]GlcNAc(b1-3)GalNAc
# In short: as §1
# [8] = target: Fuc(a1-3)[Gal(b1-4)]GlcNAc(b1-6)[Gal(b1-3)GlcNAc(b1-3)]Gal(b1-4)Glc
# In short: as §1
# [9] = target: Fuc(a1-3)[Gal(b1-4)]GlcNAc6S
# In short: as §1
# Fuc(a1-4)GlcNAc = target: Fuc(a1-4)GlcNAc
# In short: as §1
# [10] = target: Gal(a1-3)Gal(b1-3)GlcNAc(b1-3)GalNAc
# In short: as §1
# Gal(a1-3)GalNAc = target: Gal(a1-3)GalNAc
# In short: as §1
# [11] = target: Gal(b1-3)GalNAc(a1-3)[Fuc(a1-2)]Gal(b1-4)Glc
# In short: as §1
# [12] = target: Gal(b1-3)[Fuc(a1-4)]GlcNAc(b1-2)Man(a1-3)[Gal(b1-3)[Fuc(a1-4)]GlcNAc(b1-2)Man(a1-6)]Man(b1-4)GlcNAc(b1-4)[Fuc(a1-6)]GlcNAc
# In short: as §1
# [13] = target: Gal(b1-3)[Fuc(a1-4)]GlcNAc(b1-3)Gal(b1-3)[Fuc(a1-4)]GlcNAc
# In short: as §1
# [14] = target: Gal(b1-4)GlcNAc(b1-2)Man(a1-3)Man(b1-4)GlcNAc(b1-4)GlcNAc
# In short: as §1
# Gal3S(b1-3)GalNAc = target: Gal3S(b1-3)GalNAc
# In short: as §1
# Gal3S(b1-3)GlcNAc = target: Gal3S(b1-3)GlcNAc
# In short: as §1
# Gal3S(b1-4)Glc6S = target: Gal3S(b1-4)Glc6S
# In short: as §1
# Gal3S(b1-4)GlcNAc = target: Gal3S(b1-4)GlcNAc
# In short: as §1
# [15] = target: GalNAc(a1-3)GalNAc(b1-3)Gal(a1-4)Gal(b1-4)GlcNAc
# In short: as §1
# Glc(a1-4)Glc = target: Glc(a1-4)Glc
# In short: as §1
# Glc(b1-4)Glc = target: Glc(b1-4)Glc
# In short: as §1
# GlcA(b1-3)GlcNAc = target: GlcA(b1-3)GlcNAc
# In short: as §1
# [16] = target: GlcNAc(b1-2)Man(a1-3)[GlcNAc(b1-2)Man(a1-6)]Man(b1-4)GlcNAc(b1-4)GlcNAc
# In short: as §1
# [17] = target: GlcNAc(b1-2)[GlcNAc(b1-6)]Man(a1-6)[GlcNAc(b1-2)Man(a1-3)][GlcNAc(b1-4)]Man(b1-4)GlcNAc(b1-4)GlcNAc
# In short: as §1
# GlcNAc(b1-3)Man = target: GlcNAc(b1-3)Man
# In short: as §1
# [18] = target: GlcNAc6S(b1-3)Gal(b1-4)GlcNAc
# In short: as §1
# [19] = target: Man(a1-3)[Man(a1-6)]Man(a1-6)[Man(a1-3)]Man
# In short: as §1
# [20] = target: Neu5Ac(a2-3)Gal(b1-3)[Neu5Ac(a2-6)]GalNAc
# In short: as §1
# [21] = target: Neu5Ac(a2-3)Gal(b1-4)[Fuc(a1-3)]GlcNAc(b1-3)Gal
# In short: as §1
# [22] = target: Neu5Ac(a2-6)Gal(b1-4)GlcNAc(b1-3)GalNAc
# In short: as §1
# [23] = target: Neu5Ac(a2-6)GalNAc(b1-4)GlcNAc
# In short: as §1
# [24] = target: Neu5Ac(a2-8)Neu5Ac(a2-3)[Gal(b1-3)GalNAc(b1-4)]Gal(b1-4)Glc
# In short: as §1
# [25] = target: Neu5Ac(a2-8)Neu5Ac(a2-8)Neu5Ac(a2-8)Neu5Ac(a2-3)[GalNAc(b1-4)]Gal(b1-4)Glc
# In short: as §1
# [26] = target: Neu5Ac(b2-6)Gal(b1-4)GlcNAc
# In short: as §1
# [27] = target: Neu5Gc(a2-3)Gal(b1-3)GlcNAc
# In short: as §1
binder,measurement,setting,value
Gal 9 (Canis lupus) (protein) MAFSSSQPPYLSPGVPFSGKIQGGLQDGLKITINGTILYCNGTRFAVNFHSGHSDSDIAFHFNPRFEEGGYVVCNTKQKGSWGSEERKMQMPFQMGNPFELCFMVNSCDFKVTVNGSHFTQYSHRVPFHYVDTLSITGAVQLSYISFQSPGVWQSSSAPITQTVIHTVQTTPGQPFPNPIIPPTAYPTPTYPMPFFTSIPGGLYPSKSIIVSGTVLPGAKRFHINLRSGNDIAFHLNPRFNENTVVRNMQINNSWGSEERSLPRKMPFVQGQSFSVWIMCEGHCFKVAVDGEHLFEYYHRLKNLLAINNMEVAGDVQLTHVQT,glycan array binding signal (z-score),[1],-0.285
same,glycan array binding signal (z-score),[2],-0.26
same,glycan array binding signal (z-score),[3],2.88
same,glycan array binding signal (z-score),[4],9.39
same,glycan array binding signal (z-score),[5],5.36
same,glycan array binding signal (z-score),[6],2.68
same,glycan array binding signal (z-score),[7],-0.288
same,glycan array binding signal (z-score),[8],-0.156
same,glycan array binding signal (z-score),[9],-0.337
same,glycan array binding signal (z-score),Fuc(a1-4)GlcNAc,-0.346
same,glycan array binding signal (z-score),[10],0.104
same,glycan array binding signal (z-score),Gal(a1-3)GalNAc,-0.296
same,glycan array binding signal (z-score),[11],3.45
same,glycan array binding signal (z-score),[12],-0.287
same,glycan array binding signal (z-score),[13],-0.315
same,glycan array binding signal (z-score),[14],0.09
same,glycan array binding signal (z-score),Gal3S(b1-3)GalNAc,5.93
same,glycan array binding signal (z-score),Gal3S(b1-3)GlcNAc,0.396
same,glycan array binding signal (z-score),Gal3S(b1-4)Glc6S,3.83
same,glycan array binding signal (z-score),Gal3S(b1-4)GlcNAc,0.222
same,glycan array binding signal (z-score),[15],3.04
same,glycan array binding signal (z-score),Glc(a1-4)Glc,-0.327
same,glycan array binding signal (z-score),Glc(b1-4)Glc,-0.311
same,glycan array binding signal (z-score),GlcA(b1-3)GlcNAc,-0.341
same,glycan array binding signal (z-score),[16],-0.332
same,glycan array binding signal (z-score),[17],-0.338
same,glycan array binding signal (z-score),GlcNAc(b1-3)Man,-0.347
same,glycan array binding signal (z-score),[18],-0.104
same,glycan array binding signal (z-score),[19],-0.346
same,glycan array binding signal (z-score),[20],-0.055
same,glycan array binding signal (z-score),[21],-0.343
same,glycan array binding signal (z-score),[22],-0.178
same,glycan array binding signal (z-score),[23],-0.345
same,glycan array binding signal (z-score),[24],-0.302
same,glycan array binding signal (z-score),[25],-0.331
same,glycan array binding signal (z-score),[26],-0.331
same,glycan array binding signal (z-score),[27],0.216
